Screening results from PubChem.
BAZ2B inh = inhibitors of human BAZ2B bromodomain. Q9UIF8. AlphaScreen BAZ2B-H3K14Ac peptide displacement. Potency, µM (highest dose often 114 µM), for the others: at the top dose activity change, negative = inhibition, most hits filed as inhibitors. 360,000 compounds, 4.4% hits. AID 504333; note: potency is the fitted concentration of half-maximal effect; % is set by controls: 0 for no effect and ±100 for the full control effect; nearly all actives have a fitted effect of over 60% in size
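In this displacement format the biotinylated H3(5-23) peptide acetylated at Lys14 serves as ligand at 50 nM, with BAZ2B at 50 nM in PBS pH 7.4 containing 0.01% Tween-20. Donor and acceptor beads are 10 ug/mL final.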
HP1b chromo inh = blocks HP1-beta chromodomain binding to methylated histone tails | P83916 | AlphaScreen HP1-beta / biotin-H3K9me3 peptide binding | Potency, µM (series often up to 114 µM), inactives show top-dose activity change, negative = inhibition, usual class: inhibitors | 390,000 compounds, 0.56% hits | AID 540317; note: potency is the fitted concentration of half-maximal effect; nearly all actives have a fitted effect of over 70% in size
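HP1-beta protein (50 nM final) preincubated 30 min at room temperature with biotinylated H3(1-18)K9me3 peptide (50 nM) in PBS pH 7.4, 0.01% Tween-20, then compound added for 30 min. AlphaScreen streptavidin donor/nickel chelate acceptor beads (10 ug/mL final), 30 min dark, luminescence read.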
G9a block = inhibitors of human histone lysine methyltransferase G9a | G9a H3K9 monomethylation, AlphaScreen, 2 h | Q96KQ7 | Potency, µM (titrated, usually from 102 µM), without a hit: at the highest dose activity, negative = inhibition, usual class: inhibitors | 350,000 compounds, 8.8% hits; note: potency is the fitted concentration of half-maximal effect; % is set by controls: 0 for no effect and ±100 for the full control effect; nearly all actives have a fitted effect of over 75% in size
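Step 1: enzyme (final 20 nM) with compound, 15 min RT. Step 2: substrate peptide 500 nM and SAM 20 uM, 2 h RT. Step 3: anti-H3K9me1 antibody and AlphaScreen beads, 10 min, then plate read.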
PI5P4Ka inh = PI5P4K alpha (human) kinase inhibition. max response, %. 330,000 compounds, 1.2% hits. PI5P4Kalpha enzyme, ADP-Glo luminescence, 60 min; hits give low values. AID 652105; active = max response of -50% or lower; inconclusive = between -30% and -50%; inactive = -30% or higher; note: value at the top dose of about 77 µM; % is set by controls: 0 for no effect and ±100 for the full control effect
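Controls without substrate or without enzyme flank wells where PI5P4Kalpha converts substrate using 5 microM ATP (final). Incubation lasts 60 minutes at room temperature; ADP formed is read by ADP-Glo luminescence.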
L3MBTL1 inh = blocks human L3MBTL1. Q9Y468. Potency, µM (titrated, usually from 57.1 µM), for inactives: top-dose activity, negative = inhibition, most hits filed as inhibitors. 230,000 compounds, 0.66% hits. AlphaScreen L3MBTL1–H3K9me1 peptide binding; note: potency is the fitted concentration of half-maximal effect; % is set by controls: 0 for no effect and ±100 for the full control effect; nearly all actives have a fitted effect of over 60% in size
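L3MBTL1 (50 nM) pre-complexed 30 min with biotinylated H3(1-15)K9me1 peptide (75 nM), then compounds added for 30 min at room temperature; AlphaScreen streptavidin donor/nickel chelate acceptor beads (10 ug/mL final) read after 30 min dark incubation.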
JMJD2A Tudor inh = JMJD2A Tudor domain (human) inhibition | O75164 | AlphaScreen JMJD2A-Tudor / H3K4me3 peptide binding | Potency, µM (highest dose often 114 µM), without a hit: at the top dose activity change, negative = inhibition, usual class: inhibitors | 390,000 compounds, 4.4% hits | AID 504339; note: potency is the fitted concentration of half-maximal effect; % is set by controls: 0 for no effect and ±100 for the full control effect; nearly all actives have a fitted effect of over 50% in size
Target sequence (O75164 whole entry, looked up, the tested form may be a part): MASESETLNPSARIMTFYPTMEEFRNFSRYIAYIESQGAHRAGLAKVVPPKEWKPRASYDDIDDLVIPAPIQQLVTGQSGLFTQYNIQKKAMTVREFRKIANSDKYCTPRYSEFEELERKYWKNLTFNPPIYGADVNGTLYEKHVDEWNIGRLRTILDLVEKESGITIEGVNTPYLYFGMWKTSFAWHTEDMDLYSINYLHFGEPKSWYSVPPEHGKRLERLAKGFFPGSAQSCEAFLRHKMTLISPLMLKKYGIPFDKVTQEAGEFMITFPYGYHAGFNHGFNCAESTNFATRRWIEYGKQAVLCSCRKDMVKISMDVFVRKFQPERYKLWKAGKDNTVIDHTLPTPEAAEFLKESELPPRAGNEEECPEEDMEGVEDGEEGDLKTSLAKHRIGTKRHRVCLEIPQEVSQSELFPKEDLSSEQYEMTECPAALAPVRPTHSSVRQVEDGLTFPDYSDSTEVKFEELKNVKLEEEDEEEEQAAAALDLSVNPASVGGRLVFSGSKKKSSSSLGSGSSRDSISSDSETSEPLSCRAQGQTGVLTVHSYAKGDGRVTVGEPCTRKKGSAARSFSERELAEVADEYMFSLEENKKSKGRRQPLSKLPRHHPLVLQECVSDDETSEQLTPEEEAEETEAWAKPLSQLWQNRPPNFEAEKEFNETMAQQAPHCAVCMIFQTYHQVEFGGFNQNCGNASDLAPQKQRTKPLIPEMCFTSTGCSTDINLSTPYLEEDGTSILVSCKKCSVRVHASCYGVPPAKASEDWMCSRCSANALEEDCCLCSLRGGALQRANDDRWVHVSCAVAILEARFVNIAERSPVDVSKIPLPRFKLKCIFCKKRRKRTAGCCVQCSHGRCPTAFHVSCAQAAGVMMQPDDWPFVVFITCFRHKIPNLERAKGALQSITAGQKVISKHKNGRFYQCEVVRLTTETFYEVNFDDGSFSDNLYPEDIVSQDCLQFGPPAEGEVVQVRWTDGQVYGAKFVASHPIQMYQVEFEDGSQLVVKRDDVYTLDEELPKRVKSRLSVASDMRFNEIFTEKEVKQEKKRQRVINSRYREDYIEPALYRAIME
An asterisk follows results filed as active; ? = inconclusive; . = no result shown; ! = not active in a repeat; [ ] = dose if it differs, or a comment. Compounds with a hit are over-represented: about 11% of the library has one in this group of screens. Unless noted, calls come from the whole dose curve; as a rule, active = well fitted inhibition curve with a large enough effect; inconclusive = small, poorly fitted or top-dose-only effect; inactive = no such curve, though single readings can be large or run the other way.

SMILES | BAZ2B inh | HP1b chromo inh | G9a block | PI5P4Ka inh | L3MBTL1 inh | JMJD2A Tudor inh
O=C(NC(=S)NCc1ccccc1)c1cccc(Cl)c1 | -3% | 20% | . | 1 | 4% | 0%
FC(F)(F)c1cccc(NC(=S)N(CCCN2CCCC2)Cc2cccn2Cc2ccc(Cl)cc2)c1 | -30% | 4% | 45µM* | 1 | . | ?
CCCc1ccc(OCC(O)CN2CCN(c3ccccn3)CC2)cc1 (stereo not drawn) | ? | 5% | 50µM* | 5 | . | ?
c1cncc(-c2nc3ccccn3c2Nc2ccc3c(c2)OCCO3)c1 | ? | -10% | ? | 3 | . | ?
COC(=O)C1CSC2c3ccccc3C(=O)N12 (stereo not drawn) | . | 19% | . | -5 | . | -7%
Cc1ccc(N2C(=O)c3n[nH]c(C)c3C2c2cccnc2)cc1 (stereo not drawn) | -8% | 33% | 50µM* | . | 6% | -6%
CCN(CC)c1ccc(/C=C/C(=O)c2cccnc2)cc1 | ? | 21% | -13% | -2 | -14% | ?
COc1cc2nc(N(CCCN(C)C)C(=O)c3ccc(S(=O)(=O)N4CCc5ccccc54)cc3)sc2cc1OC | ? | ? | 11µM* | -25 | -5% | 50µM*
CC1CCC(NC(=O)Nc2cccs2)CC1 (stereo not drawn) | 5% | -3% | ? | . | . | -12%
CCCCCCCCCCCCCCC[C@@H](O)[C@H](CO)NC(=O)CCCCCCC | . | . | 30%[59 µM] | . | . | .
CCOc1ccc(NC(=O)CN(C)C(=O)c2cc(-c3ccco3)nc3ccccc23)cc1OCC | . | 10% | . | 1 | . | -3%
COc1ccccc1NC(=O)CN1C(=O)C(c2ccc(F)cc2)=NC12CCCCC2 | -1% | 62% | 5%[59 µM] | . | . | 3%
Cc1ccc(NC(=O)CSc2nc(=O)n(CCN3CCOCC3)c3c2CCC3)c(C)c1 | -2% | 14% | ? | . | . | 3%
O=c1cc(-c2ccccc2)n(S(=O)(=O)c2ccc3ccccc3c2)o1 | . | -19% | . | -16 | . | 45µM*
CC(=O)c1cccc(N=c2scc(-c3ccc(S(=O)(=O)N4CCOCC4)cc3)n2CCO)c1 | ? | ? | 45µM* | -15 | -1% | -34%[57.1 µM]
CCc1ccc(NC(=O)CSC2=Nc3ccccc3C3=NC(CCC(=O)NCc4ccccc4OC)C(=O)N23)cc1 (stereo not drawn) | -11% | -6% | 8%[59 µM] | . | . | -15%
CCc1ccc(NC(=O)C(C)OC(=O)c2cc(=O)[nH]c3ccc(S(=O)(=O)Nc4ccc(F)cc4)cc23)cc1 (stereo not drawn) | 2% | 27% | 30%[12.7 µM] | -5 | -21% | -3%
CN(CC(=O)N1CC=C(c2ccccc2)CC1)S(=O)(=O)c1ccc2c(c1)c(=O)n(C)c(=O)n2C | 11% | 43% | 45µM* | 0 | . | -17%
CCc1cc2ccc(OC)cc2nc1SCC(=O)NNC(=O)c1ccco1 | -21% | 31% | 50µM* | 4 | -7% | -15%
CCOC(=O)c1c(C)[nH]c(C)c1S(=O)(=O)N1CCCC(C(=O)Nc2ccc(OC)c(OC)c2)C1 (stereo not drawn) | 1% | 15% | -21%[59 µM] | . | . | -18%
COc1ccc(C2=Nc3ccc(C)cc3NC(c3ccc(Cl)cc3)=N2)cc1 | -2% | 11% | 7%[59 µM] | . | . | -24%
C#CCOCCOCCOCCNc1nc(N2CCN(C(=O)[C@H](C)n3cc(CCCN=C(N)N)nn3)CC2)nc(N2CCN(C(=O)[C@H](C)n3cc(CCCN=C(N)N)nn3)CC2)n1 | -6% | 48% | 79µM* | 7 | 8% | -21%
CCc1[nH]c(=S)c(C#N)c2c1CCCC2 | -19% | ? | 3.2µM* | -52* | -12% | 14µM*
COC(=O)C1=C(C)N(c2cccc(OC)c2)C(=O)/C1=C\c1ccco1 | 18µM* | 40µM* | ? | -5 | ? | 45µM*
CCN1C(=NCCOC)N[C@@H](c2ccccc2)[C@H](C(=O)OC)[C@H]1C | 50µM* | 16% | -11%[12.7 µM] | -4 | 5% | -17%
SMILES | BAZ2B inh | HP1b chromo inh | G9a block | PI5P4Ka inh | L3MBTL1 inh | JMJD2A Tudor inh
Cc1ccc(CNC(=O)c2cn(C)c3ccc(S(=O)(=O)N4CCC(C)CC4)cc3c2=O)cc1 | . | 6% | ? | . | . | -18%
N#CCC(=O)NN | . | . | 17%[12.7 µM] | . | . | .
COc1ccc(C(=O)Nc2nnc(S(=O)(=O)N(C)c3ccc(Cl)cc3)s2)cc1OC | 37% | 54% | 25%[59 µM] | . | . | 5%
COCCNC(=O)c1ccccc1NC(=O)c1ccccc1SC | -13% | 17% | 4.5µM* | -16 | -9% | -6%
Cc1ccc(C)c(NC(=O)Cn2c(=O)n(-c3ccccc3C)c(=O)c3c2c2cc(C)ccc2n3C)c1 | -6% | 29% | -31%[59 µM] | . | . | -6%
Nn1c(Nc2ccccc2)nc2sc3c(c2c1=O)CCC3 | ? | -6% | 4%[12.7 µM] | -13 | . | -34%
CC(=O)c1ccc(Nc2cc(C)nc3ncnn23)cc1 | -4% | 25% | -7% | -5 | -3% | ?
O=C(c1ccc(NS(=O)(=O)c2cccc3cccnc23)cc1)N1CCCCC1 | -19% | 34% | ? | 0 | 2% | -12%
CCCCCNC(=O)c1ccc2c(=O)n(CCCOCC)c(=S)[nH]c2c1 | -13% | 37% | 1%[59 µM] | 4 | . | -18%
CC(C)CN(C(=O)CC1OC(=O)c2ccccc21)c1c(N)n(Cc2ccccc2)c(=O)[nH]c1=O (stereo not drawn) | 10% | 39% | 56µM* | -1 | -1% | -1%
COc1cccc(NC(=O)c2oc3ccccc3c2NC(=O)C23CC4CC(CC(C4)C2)C3)c1 | ? | 18% | -26%[59 µM] | . | . | -20%
CC1CN(S(=O)(=O)c2cccc(C(=O)Nc3ccccc3N3CCCC3)c2)CC(C)O1 (stereo not drawn) | -33% | -18% | 50µM* | 3 | -13% | ?
CCOc1ccccc1NC(=O)c1nc(S(=O)(=O)Cc2cccc(C)c2)ncc1Cl | -30% | 29% | 56µM*! | 0 | . | ?
CCC1CCCCN1C(=O)Cn1c(=O)n(-c2ccccc2C(F)(F)F)c(=O)c2c(C)c(C(=O)N(C)C)sc21 (stereo not drawn) | 5% | 26% | 9%[59 µM] | . | . | 2%
c1ccc(Cn2c(CN3CCCC3)nc3ccccc32)cc1 | -27%[57.1 µM] | 35% | -2% | -5 | -5% | -33%
O=C(c1ccco1)N(Cc1cccnc1)c1nc2ccc(F)cc2s1 | -16% | 16% | -3%[59 µM] | . | . | -15%
CCN1CCN(C(c2ccccc2Cl)c2sc3nc(-c4ccco4)nn3c2O)CC1 (stereo not drawn) | -14% | 28% | 3%[59 µM] | . | . | -28%
CCc1ccc2c(c1)C1(NN=C(c3cccc4ccccc34)S1)C(=O)N2 (stereo not drawn) | 20µM* | . | ? | . | ? | .
CC(C)(C)NC(=O)NC(=O)CN1CCN(S(=O)(=O)c2ccc3c(c2)CCCC3)CC1 | -17% | 12% | 45µM* | 3 | 12% | -20%
O=C(O)COc1ccc2c(c1)O/C(=C\c1ccco1)C2=O | 40µM* | 40µM* | 10µM* | ? | . | 20µM*
COc1cc(-c2nnc3sc(Cc4ccc(Cl)cc4)nn23)cc(OC)c1OC | . | -17% | . | -19 | . | -20%
